Common to all, as to settings: mRNA level, 48 h; actives raise or lower the signal
Read-out in experiment [1]: Bcl-2 (BAX) gene, BAX (gene 581)
The experiment is described as follows: LTEA_HepaRG_BAX: Life Technologies and Expression Analysis (LTEA) Assay for Bcl-2 (BAX) gene using HepaRG (AID 2283470). The essentials:
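Human HepaRG cells treated in duplicate for 48 h across eight concentrations (max 100 uM, 0.5% DMSO); BAX expression measured by qRT-PCR.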

Read-out in experiment [2]: adenosine kinase (ADK) gene, ADK (gene 132)
The experiment is described as follows: LTEA_HepaRG_ADK: Life Technologies and Expression Analysis (LTEA) Assay for adenosine kinase (ADK) gene using HepaRG (AID 2283471). Summed up:
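HepaRG (human liver), 48 h chemical exposure, 8-pt half-log series, top 100 uM, 0.5% DMSO vehicle. Readout: ADK mRNA by qRT-PCR vs housekeeping genes; bidirectional curve fit relative to DMSO baseline.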

Read-out in experiment [3]: Alpha-fetoprotein (AFP) gene, AFP (gene 174)
The experiment is described as follows: LTEA_HepaRG_AFP: Life Technologies and Expression Analysis (LTEA) Assay for Alpha-fetoprotein (AFP) gene using HepaRG (AID 2283472). The essentials:
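Measures AFP mRNA change in HepaRG after 48 h chemical exposure (8 half-log concentrations, highest 100 uM, 0.5% DMSO). Fold change relative to DMSO, fitted in both directions.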

Read-out in the next experiment: BCL2L11 (gene 10018)
The experiment is described as follows: LTEA_HepaRG_BCL2L11: Life Technologies and Expression Analysis (LTEA) Assay for Bcl-2 (BCL2L11) gene using HepaRG (AID 2283473). The essentials: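 HepaRG, 48 h exposure, 8-pt half-log series from 100 uM in 0.5% DMSO, duplicates; qRT-PCR (Fluidigm TaqMan) for BCL2L11, housekeeping-normalized; bidirectional curve fit relative to DMSO baseline.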

Read-out in experiment [4]: Apolipoprotein A-V (APOA5) gene, APOA5 (gene 116519)
The experiment is described as follows: LTEA_HepaRG_APOA5: Life Technologies and Expression Analysis (LTEA) Assay for Apolipoprotein A-V (APOA5) gene using HepaRG (AID 2283474). Summed up:
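HepaRG, 48 h chemical exposure in serum-free induction medium, 8-pt half-log series (top 100 uM), 0.5% DMSO vehicle, duplicates. Readout: APOA5 mRNA by qRT-PCR, housekeeping-normalized; bidirectional fit vs DMSO baseline.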

Read-out in experiment [5]: Apoptosis regulator Bcl-2 (Homo sapiens) (UniProt P10415)
The experiment is described as follows: LTEA_HepaRG_BCL2: Life Technologies and Expression Analysis (LTEA) Assay for Bcl-2 gene using HepaRG (AID 2283475). Summed up:
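Each chemical was tested in duplicate on HepaRG cultures held in serum-free induction medium for 48 h, highest concentration 100 uM with half-log dilutions. Transcript levels came from multiplexed qRT-PCR, normalised to housekeeping genes; activity was scored in either direction relative to DMSO.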

Read-out in experiment [6]: Bcl-2 (BID) gene, BID (gene 637)
The experiment is described as follows: LTEA_HepaRG_BID: Life Technologies and Expression Analysis (LTEA) Assay for Bcl-2 (BID) gene using HepaRG (AID 2283476). Summed up: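 Assay used HepaRG hepatic cells treated 48 h in serum-free medium with half-log dilutions from 100 uM. Endpoint: BID mRNA, qRT-PCR, normalized to ACTB/GAPDH/POLR2A.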

Read-out in another experiment: Caspase-3 (Homo sapiens) (UniProt P42574)
The experiment is described as follows: LTEA_HepaRG_CASP3: Life Technologies and Expression Analysis (LTEA) Assay for cysteine-aspartic acid protease (CASP3) using HepaRG (AID 2283477). Summed up:
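HepaRG, 48 h exposure, 8 conc. (top 100 uM, half-log steps, duplicate), 0.5% DMSO vehicle; qRT-PCR of CASP3 transcript, housekeeping-normalised (ACTB/GAPDH/POLR2A); bidirectional curve fit vs DMSO baseline.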

Read-out in experiment [7]: cysteine-aspartic acid protease (CASP8), CASP8 (gene 841)
The experiment is described as follows: LTEA_HepaRG_CASP8: Life Technologies and Expression Analysis (LTEA) Assay for cysteine-aspartic acid protease (CASP8) using HepaRG (AID 2283480). The essentials:
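CASP8 transcript measured by TaqMan qRT-PCR with ACTB/GAPDH/POLR2A normalization, after 48 h chemical exposure of HepaRG cells in serum-free induction medium. Eight concentrations, top 100 uM, half-log steps, 0.5% DMSO vehicle; fits in both directions versus DMSO.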

Read-out in experiment [8]: Cytochrome P450 2C19 (Homo sapiens) (UniProt P33261)
The experiment is described as follows: LTEA_HepaRG_CYP2C19: Life Technologies and Expression Analysis (LTEA) Assay for CYP2C19 using HepaRG (AID 2283482). The essentials:
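HepaRG, 48 h chemical exposure, 8-pt half-log series from 100 uM in 0.5% DMSO, duplicates. Readout: CYP2C19 mRNA by TaqMan qRT-PCR, housekeeping-normalized. Bidirectional fit vs DMSO baseline; phenobarbital 1mM as induction control.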

Read-out in a further experiment: CYP2C8 (gene 1558)
The experiment is described as follows: LTEA_HepaRG_CYP2C8: Life Technologies and Expression Analysis (LTEA) Assay for CYP2C8 using HepaRG (AID 2283483). The essentials: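 CYP2C8 expression measured by TaqMan qRT-PCR and normalized to three housekeeping genes. HepaRG cultures were treated for 48 h with an eight-point half-log series topping at 100 uM, vehicle 0.5% DMSO, duplicates; fitted both directions against DMSO.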

Read-out in a further experiment: CYP2C9 (gene 1559)
The experiment is described as follows: LTEA_HepaRG_CYP2C9: Life Technologies and Expression Analysis (LTEA) Assay for CYP2C9 using HepaRG (AID 2283484). Summed up: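 CYP2C9 transcript level, quantified by TaqMan qRT-PCR against three housekeeping genes, was fitted bidirectionally relative to 0.5% DMSO. HepaRG cultures were treated 48 h, in duplicate, at eight half-log concentrations topping at 100 uM.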

Read-out in another experiment: CYP2E1 (gene 1571)
The experiment is described as follows: LTEA_HepaRG_CYP2E1: Life Technologies and Expression Analysis (LTEA) Assay for CYP2E1 using HepaRG (AID 2283485). Summed up:
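Assay uses 48 h exposure of HepaRG hepatic cells, eight concentrations to 100 uM. Expression of CYP2E1 is quantified by TaqMan qRT-PCR with ACTB, GAPDH and POLR2A normalization; curves fitted in both directions relative to vehicle.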

Read-out in experiment [9]: Pro-epidermal growth factor (Homo sapiens) (UniProt P01133)
The experiment is described as follows: LTEA_HepaRG_EGF: Life Technologies and Expression Analysis (LTEA) Assay for Epidermal growth factor (EGF) using HepaRG (AID 2283489). Summed up: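 qRT-PCR readout of EGF transcript after 48 h chemical exposure of HepaRG cells; eight concentrations from 100 uM down in half-log steps, duplicate wells, 0.5% DMSO vehicle. Bidirectional curve fitting against DMSO baseline.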

Read-out in experiment [10]: Cytochrome P450 (CYP24A1), CYP24A1 (gene 1591)
The experiment is described as follows: LTEA_HepaRG_CYP24A1: Life Technologies and Expression Analysis (LTEA) Assay for Cytochrome P450 (CYP24A1) using HepaRG (AID 2283478). Summed up:
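qRT-PCR read-out: CYP24A1 transcript levels normalized to three housekeeping genes, bidirectional curve fits against 0.5% DMSO baseline. Human HepaRG cells treated 48 h with chemicals at eight concentrations from 100 uM in half-log steps.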

Read-out in experiment [11]: Cytochrome P450 (CYP1A2), CYP1A2 (gene 1544)
The experiment is described as follows: LTEA_HepaRG_CYP1A2: Life Technologies and Expression Analysis (LTEA) Assay for Cytochrome P450 (CYP1A2) using HepaRG (AID 2283479). Summed up: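 HepaRG, 48 h exposure, top 100 uM, half-log 8-pt, 0.5% DMSO vehicle, duplicates. Readout: TaqMan qRT-PCR of CYP1A2 mRNA, housekeeping-normalized (ACTB/GAPDH/POLR2A). Gain/loss fit relative to DMSO baseline.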

Read-out in experiment [12]: Cytochrome P450 (CYP2B6), CYP2B6 (gene 1555)
The experiment is described as follows: LTEA_HepaRG_CYP2B6: Life Technologies and Expression Analysis (LTEA) Assay for Cytochrome P450 (CYP2B6) using HepaRG (AID 2283481). Summed up: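 Read-out is CYP2B6 mRNA by TaqMan qRT-PCR, normalized to three housekeeping genes and fitted bidirectionally against 0.5% DMSO baseline. Human HepaRG cells received test chemicals for 48 h, top concentration 100 uM, half-log dilutions.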

Read-out in experiment [13]: DNA damage-inducible transcript 3 (DDIT3), DDIT3 (gene 1649)
The experiment is described as follows: LTEA_HepaRG_DDIT3: Life Technologies and Expression Analysis (LTEA) Assay for DNA damage-inducible transcript 3 (DDIT3) using HepaRG (AID 2283488). Summed up:
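Eight-point concentration-response (100 uM highest, half-log dilutions) in HepaRG, 48 h, duplicate wells. Endpoint: qRT-PCR mRNA, normalized (ACTB, GAPDH, POLR2A), bidirectional fitting with DMSO as baseline.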

Calls of active or inactive are those of the source. How the source made its calls: active means hit-call score of the fitted dose curve at least 0.9, where 1 is the maximum; inactive means score below 0.9.

Consider four compounds from PubChem BioAssay (EPA / NIEHS).

Chain of Caspase-3 (Homo sapiens) (P42574 whole entry, looked up): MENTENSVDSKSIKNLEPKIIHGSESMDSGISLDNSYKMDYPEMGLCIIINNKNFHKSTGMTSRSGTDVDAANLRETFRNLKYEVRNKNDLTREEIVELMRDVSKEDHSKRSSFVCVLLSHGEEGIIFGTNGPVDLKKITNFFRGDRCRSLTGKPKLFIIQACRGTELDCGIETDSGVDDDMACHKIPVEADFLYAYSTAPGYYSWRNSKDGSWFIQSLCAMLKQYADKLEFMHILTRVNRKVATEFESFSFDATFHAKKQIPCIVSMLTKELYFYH
Chain of Apoptosis regulator Bcl-2 (Homo sapiens) (P10415 whole entry, looked up): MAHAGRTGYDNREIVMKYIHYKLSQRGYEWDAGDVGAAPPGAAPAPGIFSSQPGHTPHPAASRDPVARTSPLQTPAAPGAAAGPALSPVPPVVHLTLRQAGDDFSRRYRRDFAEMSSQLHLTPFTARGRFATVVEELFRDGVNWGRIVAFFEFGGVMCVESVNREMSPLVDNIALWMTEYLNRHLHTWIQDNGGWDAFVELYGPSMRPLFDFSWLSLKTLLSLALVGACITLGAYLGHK
Chain of Cytochrome P450 2C19 (Homo sapiens) (P33261 whole entry, looked up): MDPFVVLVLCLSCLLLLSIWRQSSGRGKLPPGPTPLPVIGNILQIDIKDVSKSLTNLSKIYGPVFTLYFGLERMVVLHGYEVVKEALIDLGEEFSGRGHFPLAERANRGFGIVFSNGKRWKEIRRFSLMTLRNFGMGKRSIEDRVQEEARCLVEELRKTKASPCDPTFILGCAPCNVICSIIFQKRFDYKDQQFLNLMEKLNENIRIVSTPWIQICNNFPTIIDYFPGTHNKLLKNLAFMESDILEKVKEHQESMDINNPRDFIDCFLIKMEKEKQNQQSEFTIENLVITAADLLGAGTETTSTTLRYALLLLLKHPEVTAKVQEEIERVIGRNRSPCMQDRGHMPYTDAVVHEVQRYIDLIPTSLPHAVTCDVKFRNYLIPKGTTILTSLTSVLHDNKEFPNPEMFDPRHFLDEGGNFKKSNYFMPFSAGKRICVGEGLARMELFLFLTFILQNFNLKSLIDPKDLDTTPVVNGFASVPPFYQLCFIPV

`CS(=O)(=O)c1ccc([C@@H](C[C@H]2CCC(=O)C2)C(=O)Nc2cnccn2)cc1Cl`: the AC50 in [1] was 25.4 µM (active); in [2], 0.952 µM (active); in experiment [3], 0.908 µM (active); in the experiment with BCL2L11 (gene 10018) it was 1.15 µM (active); in [4], 50 µM (active); in experiment [5] it was 16.1 µM (active). Also, the AC50 in experiment [6] was 2.25 µM (active); in the experiment with Caspase-3 (Homo sapiens), 0.843 µM (active); in experiment [7], 1.2 µM (active); in experiment [8], 1.38 µM (active); with CYP2C8 (gene 1558), 1.09 µM (active); in experiment [9], 23.5 µM (active). Further, the call with CYP2C9 (gene 1559) and with CYP2E1 (gene 1571) was inactive.
For `CCCCCCCCCC[N+](C)(C)[O-]`, the outcome (in [1]; in [2]; in experiment [3]; with BCL2L11 (gene 10018); in experiment [4]; in experiment [5]) was inactive. In addition, the call (in experiment [6]; with Caspase-3 (Homo sapiens); in experiment [10]; in [11]; in experiment [7]; in experiment [8]) was inactive. For the same compound, the call (in the experiment with CYP2C8 (gene 1558); with CYP2C9 (gene 1559); in the experiment with CYP2E1 (gene 1571); in [13]; in experiment [9]) was inactive. In experiment [12], the AC50 is 34 µM (active).
With `OCC(O)CO`, the call (in experiment [1]; in experiment [2]; in [3]; with BCL2L11 (gene 10018); in [4]; in experiment [5]) was inactive. Also, the compound was classed as inactive (in experiment [6]; with Caspase-3 (Homo sapiens); in experiment [10]; in experiment [11]; in experiment [7]; in [8]). The compound was classed as inactive (with CYP2C8 (gene 1558); with CYP2C9 (gene 1559); in the experiment with CYP2E1 (gene 1571); in experiment [13]; in [9]). In addition, the AC50 in [12] is 22.6 µM (active).
Regarding `COC(=O)[C@H]1[C@H]2C[C@@H]3c4[nH]c5cc(OC)ccc5c4CCN3C[C@H]2C[C@@H](OC(=O)c2cc(OC)c(OC)c(OC)c2)[C@@H]1OC`, the compound was called inactive (in experiment [1]; in [2]; in the experiment with BCL2L11 (gene 10018); in [6]; in the experiment with Caspase-3 (Homo sapiens); in experiment [10]). For the same compound, the result in experiment [7] was inactive. Moreover, the AC50 in experiment [3] was 60.8 µM (active); in experiment [4] it was 55.6 µM (active); in [5] it was 42.2 µM (active); in experiment [11], 9.74 µM (active); in experiment [12], 61.7 µM (active); in experiment [8] it was 63.4 µM (active). Further, the half-maximal activity concentration (AC50) was 63.5 µM (active) with CYP2C8 (gene 1558), 60.9 µM (active) with CYP2C9 (gene 1559), 49.3 µM (active) in the experiment with CYP2E1 (gene 1571) and 42.2 µM (active) in experiment [9].

Broadly, the AC50 is the concentration at which the activity in the assay is half-maximal.
